Assay results reported in PubChem BioAssay AID1347426 (Functional Genomics Laboratory (NCATS/FGL), 2020).
About 1,400 (4.5%) of roughly 31,000 sequences were called active. The sample as a whole holds a higher share of actives than the screen did. A number with no mark means an inactive call.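 The calls were made as follows: active = median seed-adjusted z-score above 1 or below -1; inactive = the rest.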

Assay: Novel Modifiers of Survival Motor Neuron (SMN) Protein: Gene Identification via Genome-wide siRNA Screen;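 also: luminescence tracks full-length SMN protein made from the SMN2 reporter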
Details: HEK293T SMN2-luciferase reporter, siRNA knockdown, 72 h; actives lie on both sides
Method in brief: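 Genome-wide siRNA screen (10418 genes, 3 siRNAs each, 1 pmol per well) by reverse transfection in HEK293T cells stably carrying an SMN2-luciferase reporter; luminescence after 72 hours, normalized to negative-control siRNA, log10-transformed, MAD-scored.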

Row | Sequence | median seed-adjusted z-score
1 | GGACUUACGUGGAAGUAGATT against PLCB1 | 0.0735
2 | GGAUCUACUCGGCACUCUATT against ZBTB20 | -0.521
3 | GUAGGACCCUAAUAUCGAUTT against TEP1 | -0.495
4 | GAAGGACCCAGAUCUCUUUTT against ADCK1 | -0.177
5 | CAGCAGAACGUGUACGAGATT against ZBTB7A | -0.344
6 | GUAUACUCCAGAACAAGUATT against ALDOB | -1.34 (active)
7 | CCAGCUUAGUUCAAUAUGATT against GABRA4 | 0.549
8 | GUACCUGCGGGAUUACUCATT against CCT7 | -0.246
9 | GAUGCGAUUUGAUGAGAUATT against EPS15L1 | -0.0511
10 | GGCUUCUACUGGUGUCUGATT against PIGR | -0.35
11 | GGACUUGGUUUUUCGUACATT against MED14 | -3.22 (active)
12 | UCAGUUUGCUGAGAACGAATT against TCEB1 | 1.08 (active)
13 | GGAGGAUACUUUAGAACAATT against NDC80 | 0.0855
14 | CAUCAAGCCUCAUCUAAUATT against CHD1 | -1.03 (active)
15 | GGGAUGUAAUAACAGCAUUTT against GDE1 | -0.256
16 | GCAACGUGGACAUUGGUGATT against SOX10 | -0.255
17 | CCACUGACAAGGUCCACGATT against MRGPRD | -0.484
18 | CUACUGUGGGUGUCGCAUATT against UQCRFS1 | -1.28 (active)
19 | AGAGCAUCCUAAACGACCATT against SMUG1 | -1.38 (active)
20 | CCUUUGAGAUGGAAGCCUATT against ACY3 | 0.568
21 | GCCCACUGACCAUACCUCATT against NAT6 | -0.327
22 | GAUGCUAUGGAAUACCAUATT against METTL4 | 0.244
23 | GCUAAGAAGAGAUAAUGAATT against MLKL | 0

Row | Sequence | median seed-adjusted z-score
24 | CCUUCAUCCGGAAAUUAAATT against ZIM3 | -0.02
25 | CCCUGGUAGUUCCACACCATT against CRHBP | -0.0443
26 | GAAAGAAGAAUAUACUGAUTT against RBBP6 | -0.212
27 | CGACAACAUAUGUUCCGGATT against TNFRSF11B | 0.582
28 | GGAUUAUAUUGACAUCAGUTT against DLST | 1.16 (active)
29 | GCUCUUCGAGAGAACCUGUTT against TUBG1 | 0.618
30 | CGAACCUAAUGCUCAACAATT against PREX2 | -0.0625
31 | GCGCGCUACUUUGGGAUAATT against POLR2E | -1.25 (active)
32 | CAGUACAGGUUGAGUCAAATT against LRRFIP1 | -0.181
33 | CGAAGUUUCCUAUAGAGGATT against PCDHGA10 | 0.0621
34 | GGACAUUCAAUUCAAACCATT against SMAD4 | 0.0746
35 | UUUUUGAUGUGGACUCAAATT against USP18 | -0.326
36 | CGGAUUAUCUUCUAUCUAUTT against SLC6A14 | 0
37 | GUAUGUCACCUAUCACUGUTT against SLC25A38 | 0
38 | CCCUUAAACUCGAACCCAATT against HLX | 0.379
39 | GCAAUAGUCAGGAGCGAUATT against PPP1R10 | 1.41 (active)
40 | CCUUCGAGCUGCUAUUAAUTT against TLR10 | -0.363
41 | GGACAACAACUGAAAUGUATT against ZIM3 | -0.02
42 | CAAACGGGCUCAUCAUAAUTT against MAX | 0.0949
43 | CAUUCACGGAGAUAAGAAATT against ALDH1L1 | 0.0289
44 | GGGACGGAAUAAAUGCUCUTT against NDUFA13 | -0.138
45 | CCAUUAUGAUCGUAAGGCATT against GCNT4 | -0.0629
46 | AGGUCUUUCCCAACGAGGATT against UBE2S | 0.348

Row | Sequence | median seed-adjusted z-score
47 | AGCAAUAACUCGUGUAGCATT against EFNA2 | -0.314
48 | CAACCUACAUGUUUGCUGATT against SCARF1 | -0.324
49 | AGCACGAAGGCAAACCCUATT against CRIP1 | -0.622
50 | CUCCAUUCCUGGUAUAGAATT against XRCC5 | -1.11 (active)
51 | CCCUGAUCCUAUAGCUAUUTT against ART4 | -0.0808
52 | CUACACCUGUUUCAACAGATT against USPL1 | -1.87 (active)
53 | CAAAACAGACCGAAAGAAATT against DBX2 | 0.244
54 | GCAUGAACGCGGUCAUGAUTT against RAB40C | -0.161
55 | GUACCAGUCCAGUCCAUGATT against CDKN2D | -0.455
56 | GACGCGGUAUGUAGACAUATT against NAT8B | 0.206
57 | GGUUGAAGCUUAUUGCAGATT against HARS2 | 0
58 | AAUUCGAGCUGGUGCCAUCTT against MYCL1 | 0.0658
59 | CAAUCCUGUAUCUACCGUATT against OVCH1 | 0.0211
60 | GCAUCCUGUUUGUAAAUGATT against DLG4 | -0.498
61 | GCAUAGCCCUCAACAAGAATT against IRF6 | -1.79 (active)
62 | GCUUCGAGGAGGGCAAGAATT against PRSS27 | 1.03 (active)
63 | GAAUUGUUUUAGCUAACGATT against PGM2 | 0.355
64 | CAGAAGUUGUGCAAUCCAATT against ADAM32 | 1.75 (active)
65 | AAGGAGCAGUGGAUACUGATT against MST1 | -1.47 (active)
66 | CCUAAAGCCUGAAGAAGAATT against TXNDC2 | -1.29 (active)
67 | GGCAAGAGCUUGUAUCCAATT against CCNG1 | 0.131
68 | GAAACUCUCUUCAAGUCUATT against CKB | -0.236
69 | GGCACUAAGUUUGACCGGATT against AQR | -1.56 (active)
